Laboratory results from PubChem BioAssay AID652174 (National Center for Advancing Translational Sciences (NCATS), 2013).
Active and inactive are the calls of the source. The call rests on the fitted dose curve; in most records, active means well fitted curve in the direction sought with a large enough effect; inactive means no such curve, though single readings can be large or run the other way.

molecular target: Ubiquitin carboxyl-terminal hydrolase 2 (Homo sapiens) (UniProt O75604); assay: Confirmation Assay for Inhibitors of Ubiquitin-specific Protease USP2a Using CHOP2 as the Reporter: SAR; details: USP2 core, Ub-CHOP2 reporter, fluorescence 485/531
Source text: Homeostasis of cellular proteins is maintained through a combination of synthesis and degradation. The pathway that accounts for the majority of protein degradation is the ubiquitin-proteasomal pathway. Ubiquitin (Ub) is highly conserved in all cells and the generation of a multi-Ub chain typically targets proteins for degradation by the proteasome. However, ubiquitination is highly reversible and dynamic. Deubiquitination, the reverse process, is catalyzed through the action of enzymes referred to as isopeptidases or deubiquitinating enzymes (DUBs). This group of enzymes is collectively responsible for maintaining adequate pools of free ubiquitin and regulating the ubiquitination status of cellular proteins. […] Thus, this coupled assay gives a fluorescent read-out at excitation/emission wavelengths of 485/531. […]
The assay buffer, prepared fresh at the day of the assay, contains 20mM Tris-HCl pH 8.0, 2mM CaCl2, 2mM beta-Mercaptoethanol, 0.05% CHAPS. […] Plates were read after 60min RT incubation on a ViewLux (Perkin Elmer) plate reader using the following wavelengths Ex 485nm /Em 531nm. […] Concentration-response curves were fitted to the normalized data and the concentration-response curves were then classified based on curve quality (r2), response magnitude and degree of measured activity. The time zero reading was used to flag fluorescence artifacts. […]

Chain of Ubiquitin carboxyl-terminal hydrolase 2 (Homo sapiens) (O75604 whole entry, looked up): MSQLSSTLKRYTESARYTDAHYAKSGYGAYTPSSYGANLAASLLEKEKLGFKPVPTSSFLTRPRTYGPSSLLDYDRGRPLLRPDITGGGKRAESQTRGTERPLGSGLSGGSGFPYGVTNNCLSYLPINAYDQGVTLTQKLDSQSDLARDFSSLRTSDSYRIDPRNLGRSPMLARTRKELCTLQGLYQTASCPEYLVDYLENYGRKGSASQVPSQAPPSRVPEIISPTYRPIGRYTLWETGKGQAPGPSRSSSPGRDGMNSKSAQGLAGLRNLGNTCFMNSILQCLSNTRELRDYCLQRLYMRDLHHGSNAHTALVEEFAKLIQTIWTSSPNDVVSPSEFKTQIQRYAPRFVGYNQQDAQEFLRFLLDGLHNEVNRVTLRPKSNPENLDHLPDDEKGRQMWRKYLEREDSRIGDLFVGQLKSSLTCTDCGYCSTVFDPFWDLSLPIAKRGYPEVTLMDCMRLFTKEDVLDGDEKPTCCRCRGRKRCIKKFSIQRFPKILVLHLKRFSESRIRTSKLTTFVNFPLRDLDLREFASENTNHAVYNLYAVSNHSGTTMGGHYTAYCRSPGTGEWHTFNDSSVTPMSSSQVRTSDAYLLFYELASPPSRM

| SMILES | Potency |
| --- | --- |
| Cc1ccc(S(=O)(=O)Nc2ccccc2C(=O)Nc2nc(-c3ccccc3)cs2)cc1 | 11.3 µM (active) |
| Cc1ccc(S(=O)(=O)Nc2ccccc2C(=O)Nc2nc(-c3ccc(Cl)cc3)cs2)cc1 | 5.65 µM (active) |
